# According to PubChem BioAssay AID2108 (National Center for Advancing Translational Sciences (NCATS), 2009):
# Records with an inconclusive call do not appear. Unmarked numbers belong to inactive results. Calls come from the whole dose curve; as a rule, active = well fitted curve in the direction sought with a large enough effect; inconclusive = small, poorly fitted or top-dose-only effect, or effect the other way, or another doubt; inactive = no such curve, though single readings can be large or run the other way. Non-standard residues stand in square brackets, D forms with d. Residues, ends and D or L forms follow the SMILES beside them. *: point of attachment. Nle = CCCC[C@H](N)C(=O)O; Boc = CC(C)(C)OC(=O)*
# Molecular target: Alpha-galactosidase A (Homo sapiens) (UniProt P06280)
# Assay: Confirmation of Inhibitors of Human alpha-Galactosidase Using Spleen Homogenate; note: 0% is about no effect
# Conditions: alpha-galactosidase enzyme activity; series mostly up to 56.2 µM; activity change: at the top concentration
# Excerpt: NIH Chemical Genomics Center [NCGC]
# NIH Molecular Libraries Probe Production Centers Network [MLPCN]
# Assay Submitter (PI): Wei Zheng
# Alpha-galactosidase is a homodimeric glycoprotein that hydrolyzes the terminal alpha-galactosyl moieties from glycolipids and glycoproteins. Deficiency of this enzyme results in Fabry Disease with progressive accumulation of globotriaosylceramide and other glycosphingolipids in vascular endothelial cells that causes renal failure, myocardial infarction and stroke, and premature death in patients. It has been reported that the improper folding and trafficking of alpha-galactosidase resulting from genetic mutations may account for a significant number of Fabry patients. […] We optimized this alpha-galactosidase assay in 1536-well plate format for identification of novel small molecule inhibitors or activators with structures other than the sugar analogs in order to develop new pharmacological chaperones. In particular, this assay is directed towards discovering compounds active in more natural setting, tissue homogenate, that may have been missed by screens of the purified enzyme under more stringent conditions. This assay attempted to confirm hits from the primary screening.
# NCGC Assay Protocol Summary:
# This is a fluorogenic enzyme assay with 4-methylumbelliferyl-alpha-D-galactopyranoside as the substrate and human spleen homogenate containing alpha-galactosidase as the enzyme preparation. Upon hydrolysis of this fluorogenic substrate, the resulting product, 4-methylumbelliferone (which excites at 365 nm and emits at 440 nm) can be detected by a fluorescence plate reader. Data were normalized to the controls for basal activity (without enzyme) and 100% activity (with enzyme). The AC50 values were determined from concentration-response data modeled with the standard Hill equation.
# Assay buffer: 50 mM citric acid (titrated with potassium phosphate to pH 5.0), 0.01% Tween-20 (pH 5.0 is an optimal condition for this enzyme assay)
# 1536-well assay protocol for the alpha-galactosidase from human spleen homogenate:
# (1) Add 2 ul/well spleen homogenate (1 ug)
# (2) Add 23 nL compounds in DMSO solution. The final titration was 0.5 nM to 58 uM.
# (3) Add 2 ul of substrate (1 mM final)
# (4) Incubate at 37C for 40 min
# (5) Add 2 ul stop solution (1M NaOH and 1M Glycine mixture, pH 10)
# (6) Detect the assay plate in a ViewLux plate reader (PerkinElmer) with Ex=365 nm and Em=440nm.
# Keywords: Alpha-galactosidase, Fabry Disease, pharmacological chaperone, chaperone therapy, high throughput screening, alpha- galactosidase inhibitor, MLSMR, MLSCN, NIH Roadmap, qHTS and NCGC
# Sequence of Alpha-galactosidase A (Homo sapiens) (P06280 32-429 limits assumed): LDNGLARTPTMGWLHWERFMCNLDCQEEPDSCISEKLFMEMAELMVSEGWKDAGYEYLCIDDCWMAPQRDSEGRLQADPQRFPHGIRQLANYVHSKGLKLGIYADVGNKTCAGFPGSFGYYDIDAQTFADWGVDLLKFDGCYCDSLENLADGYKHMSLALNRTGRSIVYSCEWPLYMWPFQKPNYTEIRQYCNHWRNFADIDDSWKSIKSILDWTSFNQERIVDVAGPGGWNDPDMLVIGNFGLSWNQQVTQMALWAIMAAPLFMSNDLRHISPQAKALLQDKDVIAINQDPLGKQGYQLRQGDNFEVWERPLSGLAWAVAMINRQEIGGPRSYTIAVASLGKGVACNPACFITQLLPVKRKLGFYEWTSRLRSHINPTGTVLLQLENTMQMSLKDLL
row,SMILES,activity change
1,CCC(=O)N1CCN(c2ccc(Cl)cc2NC(=O)c2ccc(N3CCCC3)c([N+](=O)[O-])c2)CC1,3.89% [at 23.6 µM]
2,Cc1c(OCC(F)(F)F)ccnc1CS(=O)c1nc2ccccc2[nH]1 (stereo not given),-5.23% [at 287 µM]
3,Nc1ccc(S(=O)(=O)N2CCOCC2)cc1,12.2%
4,O=C(c1ccc2ccccc2c1)N1CCN(S(=O)(=O)c2ccccc2)CC1,4.96%
5,N#Cc1c(N2CCN(c3ccc(F)cc3)CC2)nc(N)c2c(N)nc3c(c12)CC(=O)N3C1CC1,-2.17%
6,COC(=O)c1ccc(S(=O)(=O)N2CCOCC2)cc1,-5.18%
7,Cc1ccc(N=Nc2c(N)nn(-c3ccccc3)c2N)cc1,9.02%
8,COc1ccc(/C=C(/NC(=O)c2ccccc2)C(=O)NC(Cc2c[nH]c3ccccc23)C(=O)O)cc1 (stereo not given),-6.83%
9,O=C(O)C[C@@H]1C(=O)O[C@@H]2C(COC(=O)c3cc(O)c(O)c(O)c3)O[C@@H](OC(=O)c3cc(O)c(O)c(O)c3)[C@@H](OC(=O)c3cc(O)c(O)c4c3[C@H]1[C@H](O)C(=O)O4)[C@H]2OC(=O)c1cc(O)c(O)c(O)c1 (stereo not given in full),2.68% [at 23.6 µM]
10,CC1CC(C)CN(CC(=O)N2c3ccccc3CCc3ccccc32)C1 (stereo not given),-3.83%
11,O=C(/C=C/c1ccc(O)c(O)c1)c1ccc(O[C@@H]2O[C@H](CO)[C@@H](O)[C@H](O)[C@H]2O)c(O)c1O,-9.67%
12,CCOC(=O)C(CC)Sc1ncnc2c1c(-c1ccccc1)cn2-c1ccc(OC)cc1 (stereo not given),-3.87%
13,O=S(=O)(c1ccccc1)N1CCN(Cc2ccccc2)CC1,-2.74%
14,O=c1oc2ccc3ccccc3c2cc1-c1nc2c(s1)CCc1ccccc1-2,8.82%
15,Nc1ccccc1N=Cc1ccc(-c2cccc(Cl)c2)o1,8.41%
16,OC[C@H]1NC[C@H](O)[C@@H](O)[C@H]1O,-7.1% [at 287 µM]
17,O=C(CSc1n[nH]c(-c2ccccc2)n1)c1ccc(O)c(O)c1,-0.0554%
18,COc1ccc(S(=O)(=O)N2CCN(C(=O)COc3ccc4c(C)cc(=O)oc4c3)CC2)cc1,9.75%
19,O=S(=O)(c1ccccc1)N1CCN(c2ccccc2)CC1,0.829%
20,C/C=C1\COC(C(=O)NCCN2CCOCC2)(C(F)(F)F)C=C1C=C1CCCCC1 (stereo not given),-3.09%

row,SMILES,activity change
1,Nc1cnc(Nc2ccc(Br)cc2)nc1N,-1.95%
2,CCOc1ccc2c(c1)c(=O)c(S(=O)(=O)c1ccc(C)cc1)cn2Cc1ccccc1Cl,-3.76%
3,O=C(CSc1ccccc1)Nc1nnc(/C=C/c2ccccc2)s1,20%
4,O=C(O)c1cc2c(ccc3ccccc32)o1,-0.971% [at 23.6 µM]
5,CC(=O)c1ccc(S(=O)(=O)N2CCOCC2)cc1,3.77%
6,O=C(Cc1ncc(C(F)(F)F)cc1Cl)NCCc1ccccc1,7.47% [at 23.6 µM]
7,Cc1cc(/C=N/NC(=O)c2ccc(O)cc2)c(C)n1C1CC1,1.75%
8,Cc1ccc(S(=O)(=O)N2CCOCC2)cc1C,6.39%
9,CCNc1ccc(C2(O)C(=O)c3ccccc3C2=O)cc1,-1.5%
10,CNc1ncnc2c1ncn2[C@H]1C[C@H](OP(=O)(O)O)[C@@H](COP(=O)(O)O)O1,-2.16% [at 287 µM]
11,CCCC[C@H](NC(=O)[C@@H]1CCCN1C(=O)[C@H]1CCCN1C(=O)[C@H](Cc1ccccc1)NC(=O)[C@@H](Cc1c[nH]c2ccccc12)NC(=O)[C@H](C)NC(=O)[C@H](CCCN=C(N)N)NC(=O)OC(C)(C)C)C(N)=O (Boc-RA[dW]F[dP]P[Nle]-NH2),1.41%
12,Cc1ccc(-c2nc3ncccn3c2Nc2ccc3c(c2)OCO3)o1,-5.26%
13,CC(C)c1nc2cc(C(=O)N3CCNC(=O)C3c3cccc(F)c3)ccc2o1 (stereo not given),0.0323%
14,O=C(O)Cc1sc(-c2cc3ccccc3oc2=O)nc1-c1ccc(-c2ccccc2)cc1,-0.387%
15,CC(=O)Nc1ccc(S(=O)(=O)/N=C2/NC(=O)/C(=C\c3ccco3)S2)cc1,-1.55% [at 23.6 µM]
16,COc1ccccc1CCNC(=O)C1CCC(=O)N(C2CC2)C1 (stereo not given),1.87%
17,O=c1oc2ccc(Cl)cc2cc1-c1nc2c(s1)CCCC2,22.4%
18,O=S(=O)(c1ccc2c(c1)C(=NNc1ccccc1)c1cc(S(=O)(=O)N3CCOCC3)ccc1-2)N1CCOCC1,13.8%
19,Cc1[nH]n(C(N)=S)c(=O)c1N=Nc1ccc2ccccc2c1,3.36%
20,O=C1CC(N2CCN(c3cccc(C(F)(F)F)c3)CC2)C(=O)N1c1ccc(F)cc1 (stereo not given),-6.67% [at 23.6 µM]
